D3 ag: qHTS of D3 Dopamine Receptor Agonist: qHTS; D(3) dopamine receptor (Homo sapiens), P35462; D3R DiscoveRx beta-arrestin cells, luminescence, 90 min; max activation, %; 410,000 compounds, 0.58% hits; in the data active means max activation above about 30%; further: 0% is about no effect
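Cells at 1500/well, incubated overnight, then treated with pinned compounds (dopamine as control) for 90 min at 37 degrees C. DiscoveRx reagent added for 30 - 60 minutes at room temperature; luminescence read.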
B2AR arrestin: qHTS assay of beta-arrestin-biased ligands of beta2-adrenergic receptor; beta-arrestin recruitment to beta2AR, cell-based reporter; Potency, µM (highest dose often 46.1 µM), for the others: at the highest dose activation, hits mostly activators; 330,000 compounds, 0.02% hits; Beta-2 adrenergic receptor (Homo sapiens), P07550; AID 492947, 2010;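 further: potency means the concentration at half of the fitted maximal effect; 0% = DMSO controls and full agonism = EC100 isoproterenol or metaproterenol; nearly all actives have a fitted effect of over 65% in size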
Integrin act MD: qHTS for Activators of Integrin-Mediated Alleviation for Muscular Dystrophy. AID 624291, 2012. 350,000 compounds, 0.064% hits. alpha7betagal myoblasts, beta-gal FDG fluorescence, 48 h. Potency, µM (doses to about 38.3 µM), inactives show at the top dose activation, actives largely listed as activators;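 further: potency means the concentration at half of the fitted maximal effect; 100% = response of the positive control SU9516; nearly all actives have a fitted effect of over 60% in size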
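Alpha7betagal+/- myoblasts (passage 13) were plated 16-24 hr, then exposed to compounds (1:260 dilution of DMSO stock) for 48 hours at 37C. After MPER lysis, β-galactosidase reporter activity was read as FDG fluorescence (ex 480/em 540) after 30 minutes.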
DRD3 antagonist: qHTS of D3 Dopamine Receptor Antagonist: qHTS | D(3) dopamine receptor (Homo sapiens), P35462 | D3R cells, DiscoveRx beta-arrestin luminescence, antagonist mode; active compounds read low | max response, negative = inhibition, % | 360,000 compounds, 2.5% hits | AID 652054, 2013; in the data active means max response below about -50%; inconclusive means no clear call, values can overlap the other calls; further: on the % scale 0 is the no-effect control and ±100 the full control effect
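Cells plated overnight at 1500 cells/well, then exposed to library compounds with dopamine controls for 90 minutes at 37 degrees C. DiscoveRx reagent added for 30–60 minutes at room temperature; luminescence read, quantitative HTS format.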
mIDH1 inhibitor: qHTS for Inhibitors of mutant isocitrate dehydrogenase 1 (IDH1): qHTS; Isocitrate dehydrogenase [NADP] cytoplasmic (Homo sapiens), O75874; IDH1-R132H enzyme, NADPH consumption, diaphorase/resazurin fluorescence; Potency, µM (highest dose often 76.6 µM), for the others: at the top dose activity change, negative = inhibition, hits mostly inhibitors; 390,000 compounds, 0.093% hits; AID 602179, 2012; further: potency means the concentration at half of the fitted maximal effect; on the % scale 0 is the no-effect control and ±100 the full control effect; nearly all actives have a fitted effect of over 65% in size
Target sequence (O75874 whole entry R132H, stated change not applied): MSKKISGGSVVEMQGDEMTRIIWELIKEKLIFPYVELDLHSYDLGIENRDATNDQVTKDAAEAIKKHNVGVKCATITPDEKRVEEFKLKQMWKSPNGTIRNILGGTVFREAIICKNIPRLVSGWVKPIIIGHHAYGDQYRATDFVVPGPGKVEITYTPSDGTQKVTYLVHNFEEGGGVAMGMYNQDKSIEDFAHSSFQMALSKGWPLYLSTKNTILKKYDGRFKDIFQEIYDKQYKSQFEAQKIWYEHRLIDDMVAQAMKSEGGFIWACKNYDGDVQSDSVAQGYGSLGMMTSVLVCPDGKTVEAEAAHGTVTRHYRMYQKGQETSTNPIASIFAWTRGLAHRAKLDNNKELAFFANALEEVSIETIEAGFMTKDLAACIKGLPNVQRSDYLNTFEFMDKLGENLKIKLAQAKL
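IDH1-R132H (0.5 ug/mL dispensed) in pH 7.5 Tris buffer was preincubated 30 min with compound, then given a substrate mix of 0.016 mM NADPH and 2 mM alpha-KG for 80 min at room temperature; remaining NADPH was read by diaphorase/resazurin fluorescence.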
* = called active by the depositor; ? = inconclusive; . = no result given; [ ] = another dose, or the depositor's remark. Only some compounds are listed: those with a hit (about 2.9% of all), similar ones and a draw of the others. Unless noted, the call rests on the fitted dose curve; in most records, active means well fitted curve in the direction sought with a large enough effect; inconclusive means small, poorly fitted or top-dose-only effect, or another doubt; inactive means no such curve, though single readings can be large; an effect the other way counts as inactive or inconclusive.

SMILES | D3 ag | B2AR arrestin | Integrin act MD | DRD3 antagonist | mIDH1 inhibitor
Cc1ccc(C(=O)C2=C(O)C(=O)N(Cc3cccnc3)C2c2cccc(Oc3ccccc3)c2)o1 (configuration not stated) | 2 | . | -20% | -69* | ?
O=C(CSc1nnc2n(C3CCCC3)c(=O)c3ccccc3n12)N1CCCCCC1 | 34* | 0% | -33%[7.66 µM] | 15 | 12%
Fc1ccc(N=C2NN=C(c3cc(F)ccc3F)CS2)cc1 | -15 | 0% | -33% | -11 | 11µM*
CC(=O)N1CCc2c(sc(NC(=O)c3ccc([N+](=O)[O-])o3)c2C#N)C1 | -12 | 0% | -23% | -59* | -4%
CC1(OC(=O)C2CCCC2)C(=O)C=C2C=C(c3ccsc3)N(c3ccccc3)C=C2C1=O (configuration not stated) | 5 | 0% | -26% | -1 | 22%
CC1CCCN(C(=O)CN2CCC(c3nc4ccc(Cl)cc4[nH]3)CC2)C1 (configuration not stated) | 1 | -2% | -9% | -3 | -6%
CCOc1ccc(-n2ccnc2SCC(=O)Nc2cccc3ccccc23)cc1 | 5 | . | . | . | -2%
O=C(NNC(=O)c1cccc(O)c1)Nc1ccc([N+](=O)[O-])cc1 | -6 | 0% | ? | -57* | -6%
Cc1nc2c(OCCC3CCCCC3)cccn2c1N(C)C(=O)CCC1CCCC1 | -16 | . | . | -67* | .
CCN1C(=O)CCN(C2CCCC2)c2nc(Nc3ccc(C(=O)NC4CCN(C)CC4)cc3OC)ncc21 | 0 | . | -45% | -20 | 2%[38.3 µM]
COc1cccc(OCCSc2nc3ccccc3n2CC(=O)N2CCCCC2)c1 | 4 | . | . | . | 7%
CSc1ccc(CN2CCC(Cc3ccccc3)CC2)cc1 | -21 | -4% | -23% | -56* | 11%
c1ccc(C[C@H]2CNCCN2CCc2cccc3ccccc23)cc1 | -10 | 0% | -34% | 1 | 0%
Nn1cnnc1N/N=C/c1cc(Br)cc(Br)c1O | -9 | 0% | -12% | -90* | 13%
COc1ccc(NC(=O)NC2(C(=O)N3CCN4CCCC4C3)CCCCC2)cc1 (configuration not stated) | 31* | 1% | -11% | 1 | -7%
C=CCOc1cccc(C2C(C(=O)c3ccc(C)o3)=C(O)C(=O)N2CCN(C)C)c1 (configuration not stated) | -7 | 0% | 16% | -64* | 3%
COc1cc2c(cc1OC)CN(Cc1ccc(C)cc1)CC2 | -10 | 0% | 9% | -80* | 2%
Cc1cc(C)c(Cn2c(C(O)c3ccccc3)nc3ccccc32)c(C)c1 (configuration not stated) | -7 | . | . | . | 3%
CCN(CC)CCCNC(=O)c1cc2c(Cl)nc3ccccc3c2s1 | -28 | 0% | -26% | -54* | 4%
Cc1ccc(S(=O)(=O)N2CCC(c3nnc(-c4cccc(C)c4)o3)CC2)cc1 | -1 | . | . | . | 18%
Cc1ccc(O)c(NC(=S)NC(=O)Cc2ccc(Cl)cc2)c1 | -10 | -1% | -10% | ? | 11%
Cc1ccc(CNC(=O)CS(=O)(=O)c2cccc3nsnc23)cc1 | -6 | . | . | . | 15%
CCN(CCO)c1ccc(N=Nc2cc(C)[nH]n2)cc1 | -9 | 0% | ? | -52* | 1%
C[C@H](O)CN(C)C | 8 | . | . | . | .
COc1cccc(N2CCN(C(=O)CN3CCSc4ccccc43)CC2)c1 | 3 | . | . | . | 6%
SMILES | D3 ag | B2AR arrestin | Integrin act MD | DRD3 antagonist | mIDH1 inhibitor
CCN(CC)S(=O)(=O)c1ccc(Cl)c(C(=O)OC2CC(C)OC2=O)c1 (configuration not stated) | 32* | -1% | -15% | 12 | 12%
C[C@H]1NC(=O)[C@]2(C)[C@@H](c3ccccc3)[C@H]3COc4ccccc4[C@@H]3N2C1=O | 9 | . | 14% | 4 | -4%
O=C(O)CC/C(=N\Nc1ccc(S(=O)(=O)N2CCCC2)cc1[N+](=O)[O-])c1cccs1 | -6 | 0% | -17% | -28 | -5%
O=C(NNc1cc(N2CCOCC2)nc(N2CCOCC2)n1)c1ccc(Cl)c(Cl)c1 | 1 | -1% | 4% | -9 | 0%
COc1cc(/C=C(\C#N)c2nc3ccccc3[nH]2)ccc1OCc1cccc(C(F)(F)F)c1 | -6 | . | . | . | .
CC1CCCN(c2ncnc3c2cnn3-c2ccc(F)cc2)C1 (configuration not stated) | 3 | . | . | . | -4%
O=C(Nc1cccc(-c2nc3cccnc3s2)c1)c1cccc(Br)c1 | 5 | . | . | . | 0%
CC(=O)c1ccc(NC(=O)c2cn(-c3ccccc3)nc2-c2ccc(Br)cc2)cc1 | 3 | . | . | . | -3%
CCOc1ccc(CCNC(=O)C2CCN(c3ncnc4c3nc3n4CCCCC3)CC2)cc1 | 66* | . | . | . | -13%
CCc1ccc(-c2cc(C(=O)Nc3ccc(S(=O)(=O)NC(C)=O)cc3)c3ccccc3n2)cc1 | -13 | 0% | 17% | -93* | 10%
O=[N+]([O-])c1ccccc1N/N=C/c1c[nH]c2ccccc12 | -4 | 0% | -3% | -52* | 6%
O=C(NCC1CC1)c1cccc2c(-c3ccc(F)c(F)c3)coc12 | 2 | . | . | 13 | .
CCC(CC)NC(=O)COC(=O)CCC(=O)c1ccc(Cl)cc1 | 41* | 0% | 35% | 13 | 4%
N=C(N)c1ccc(OCCCOc2ccc(C(=N)N)cc2)cc1 | 6 | . | . | . | .
O=C(Nc1cccc(C(=O)OCc2cc(=O)n3c4c(sc3n2)CCCC4)c1)c1ccccc1 | -1 | . | . | . | -4%
Cn1c(=O)c2c(ncn2CC(=O)OCC(=O)NNC(=O)c2ccc(Cl)cc2)n(C)c1=O | -24 | 2% | 4% | -124* | -7%
Cn1c(SCC(=O)NC(=O)c2cccc([N+](=O)[O-])c2)nnc1-c1ccc(F)cc1 | -4 | 0% | -34% | -27 | 1%
CC(C)Nc1ccc(C(CC(N)=O)NC(=O)c2ccc(Br)cc2)cc1[N+](=O)[O-] (configuration not stated) | -12 | 0% | -15% | 1 | 5%
Cc1cc(Cl)c(S(=O)(=O)N2CCCCCC2)cc1OCC(=O)NC1CCCCC1 | 0 | 0% | 2% | 31 | 4%
Clc1ccc(CNCCC2=CCCCC2)cc1 | -53 | 0% | -7% | -71* | 4%
Cc1oc2c(C)c3oc(=O)c4c(c3cc2c1C)CCCC4 | 32* | -1% | 4% | 26 | 2%
COC(=O)c1cc(O)c(O)c(O)c1 | 35* | 0% | -14% | -1 | -9%
